PubChem BioAssay (NCI)
“And” between values parts separate entries of the source, which are not always exact repeats. Equal entries are not always repeated. Compounds without any hit were thinned out: in the full panel of roughly 79,000, 15% have a hit. The source made the active and inactive calls. Cut-off read from the data, not from the text of the source: active = growth inhibition above about 70%; inactive = the rest.

What was measured:
[1] = NCI Yeast Anticancer Drug Screen. Data for the rad52 strain (AID 147);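 note: 0% = growth of vehicle-treated control cultures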; settings: S. cerevisiae rad52 mutant growth inhibition, stronger effect = higher value
Method in brief: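 Here a repair-compromised yeast strain receives each compound; its growth is then quantified and normalised to vehicle-only controls.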

[2] = NCI Yeast Anticancer Drug Screen. Data for the wt1 strain (AID 149);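 note: 0% = growth of vehicle-treated wt1 cultures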; settings: S. cerevisiae wt1 strain (SPY 50644) growth inhibition, stronger effect = higher value
Method in brief: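 Readout: yeast growth inhibition, normalised to vehicle controls, in the wt1 strain exposed to test compounds.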

[3] = NCI Yeast Anticancer Drug Screen. Data for the rad50EPP+ strain (AID 151);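 note: 0% = growth of vehicle-treated control cultures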; settings: S. cerevisiae rad50 mutant strain, stronger effect = higher value
Method in brief: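 Read-out is yeast growth inhibition relative to vehicle; cells used were the rad50EPP+ strain.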

[4] = NCI Yeast Anticancer Drug Screen. Data for the mgt1 strain (AID 153); settings: S. cerevisiae mgt1 mutant growth inhibition, stronger effect = higher value
Method in brief: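 Measured: inhibition of mgt1 yeast growth by compound, normalized to vehicle-treated cultures.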

[5] = NCI Yeast Anticancer Drug Screen. Data for the rad50 strain (AID 155);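 note: 0% = growth of vehicle-only cultures of the same strain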; settings: S. cerevisiae rad50 strain growth inhibition, stronger effect = higher value
Method in brief: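 Compounds were tested on a yeast strain with an engineered DNA damage repair alteration; the reported value is growth inhibition normalised to vehicle treatment.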

[6] = NCI Yeast Anticancer Drug Screen. Data for the mec2-1 strain (AID 157); settings: S. cerevisiae mec2-1 strain, stronger effect = higher value
Method in brief: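 Using mec2-1 yeast: add compound, measure growth, express inhibition versus vehicle-treated cultures.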

[7] = NCI Yeast Anticancer Drug Screen. Data for the rad14 strain (AID 159);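 note: 0% = growth of vehicle-treated control cultures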; settings: S. cerevisiae rad14 strain growth inhibition, stronger effect = higher value
Method in brief: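 Compound-treated yeast with a defined DNA-repair lesion; growth inhibition normalised to vehicle-treated cultures.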

[8] = NCI Yeast Anticancer Drug Screen. Data for the sgs1 mgt1 strain (AID 161);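 note: 0% = growth of cultures given vehicle only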; settings: S. cerevisiae sgs1 mgt1 strain, stronger effect = higher value
Method in brief: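 Compounds are added to genetically altered yeast, and growth is compared with cultures given vehicle alone to give percent inhibition.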

[9] = NCI Yeast Anticancer Drug Screen. Data for the CLN2oe strain (AID 163);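 note: 0% = growth of vehicle-only control cultures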; settings: S. cerevisiae CLN2oe strain, stronger effect = higher value
Method in brief: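 Whole-cell yeast growth assay. A strain engineered for altered cell-cycle control received compound, and inhibition relative to vehicle-treated cultures was recorded.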

[10] = NCI Yeast Anticancer Drug Screen. Data for the cln2 rad14 strain (AID 165);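 note: 0% = growth equal to vehicle treated cultures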; settings: S. cerevisiae cln2 rad14 strain, stronger effect = higher value
Method in brief: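 Yeast strain cln2 rad14, bearing defects in cell cycle control and DNA repair, serves as the test system; values reflect growth inhibition compared with vehicle.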

[11] = NCI Yeast Anticancer Drug Screen. Data for the bub3 strain (AID 167); settings: S. cerevisiae bub3 mutant strain, stronger effect = higher value
Method in brief: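 Growth of a checkpoint-deficient yeast mutant is measured after compound exposure. Values represent inhibition relative to vehicle.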

[12] = NCI Yeast Anticancer Drug Screen. Data for the wt2 strain (AID 169);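 note: 0% = growth of vehicle-treated yeast cultures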; settings: S. cerevisiae wt2 strain growth inhibition, stronger effect = higher value
Method in brief: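 Treated yeast vs. vehicle-treated yeast: growth inhibition determined.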

[13] = NCI Yeast Anticancer Drug Screen. Data for the mlh1 strain (AID 171);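 note: 0% = growth of vehicle-treated control cultures of the same strain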; settings: S. cerevisiae mlh1 strain growth inhibition, stronger effect = higher value
Method in brief: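 A yeast strain with a defined genetic lesion serves as the test organism. Cultures receive compound or vehicle, and growth is measured.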

[14] = NCI Yeast Anticancer Drug Screen. Data for the sgs1 strain (AID 173);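 note: 0% = growth of vehicle-only control cultures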; settings: S. cerevisiae sgs1 mutant, stronger effect = higher value
Method in brief: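 A genetically defined yeast mutant is incubated with the test compound, and its growth is compared to that of the same strain given vehicle.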

[15] = NCI Yeast Anticancer Drug Screen. Data for the mlh1 rad18 strain (AID 175); settings: S. cerevisiae mlh1 rad18 strain growth inhibition, stronger effect = higher value
Method in brief: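 Steps: expose repair-defective yeast to compound; measure growth; express inhibition against vehicle-treated controls.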

[16] = NCI Yeast Anticancer Drug Screen. Data for the rad18 strain (AID 177); settings: S. cerevisiae rad18 mutant growth inhibition, stronger effect = higher value
Method in brief: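 Measured value is growth inhibition of a yeast strain bearing a DNA repair alteration, referenced to vehicle-treated cells.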

[17] = at 5.0 µM (retest, dose inferred, filed as 0.5)
[18] = at 50.0 µM (retest, dose inferred, filed as 5.0)

Measured: growth inhibition

CN(C)C=NC1CCC(C(C)(C)C)CC1 (stereo unspecified)
inactive: [1]; at 1.2 µM -5% | [1]; at 3.7 µM 7% | [1]; at 11.0 µM 34% | [2]; at 1.2 µM -4% | [2]; at 3.7 µM -5% | [2]; at 11.0 µM -1% | [2]; at 33.0 µM 51% | [3]; at 1.2 µM -2% | [3]; at 3.7 µM 5% | [3]; at 11.0 µM 10% | [3]; at 33.0 µM 30% | [4]; at 1.2 µM -1% | [4]; at 3.7 µM -1% | [4]; at 11.0 µM 45% | [5]; at 1.2 µM -3% | [5]; at 3.7 µM -1% | [5]; [17] 28% | [5]; at 11.0 µM 59% | [6]; at 1.2 µM 2% | [6]; at 3.7 µM 0% | [6]; [17] -24% | [6]; at 11.0 µM 10% | [7]; at 1.2 µM -1% | [7]; at 3.7 µM 11% | [8]; [17] 14% | [9]; at 1.2 µM 1% | [9]; at 3.7 µM 9% | [9]; at 11.0 µM 44% | [10]; [17] 17% | [11]; at 1.2 µM -8% | [11]; at 3.7 µM -2% | [11]; [17] 62% | [11]; at 11.0 µM 55% | [12]; at 1.2 µM 0% | [12]; at 3.7 µM 4% | [12]; at 11.0 µM 34% | [13]; at 1.2 µM 8% | [13]; at 3.7 µM 1% | [13]; at 11.0 µM 47% | [14]; at 1.2 µM 1% | [14]; at 3.7 µM 2% | [14]; at 11.0 µM 55% | [15]; [17] -32% | [16]; at 1.2 µM -3% | [16]; at 3.7 µM 8% | [16]; at 11.0 µM 54%
active: [1]; at 33.0 µM 74% | [1]; at 100.0 µM 99% | [2]; at 100.0 µM 97% | [3]; at 100.0 µM 73% | [4]; at 33.0 µM 97% | [4]; at 100.0 µM 99% | [5]; at 33.0 µM 97% | [5]; [18] 97% | [5]; at 50.0 µM 98.8% | [5]; at 100.0 µM 99% | [6]; at 33.0 µM 73% | [6]; [18] 99% | [6]; at 50.0 µM 95.8% | [6]; at 100.0 µM 99% | [7]; at 11.0 µM 75% | [7]; at 33.0 µM 98% | [7]; at 100.0 µM 99% | [8]; [18] 98% | [8]; at 50.0 µM 97.7% | [9]; at 33.0 µM 95% | [9]; at 100.0 µM 99% | [10]; [18] 98% | [10]; at 50.0 µM 98.4% | [11]; at 33.0 µM 94% | [11]; [18] 98% | [11]; at 50.0 µM 97.5% | [11]; at 100.0 µM 99% | [12]; at 33.0 µM 88% | [12]; at 100.0 µM 99% | [13]; at 33.0 µM 94% | [13]; at 100.0 µM 99% | [14]; at 33.0 µM 95% | [14]; at 100.0 µM 99% | [15]; [18] 98% | [15]; at 50.0 µM 98.2% | [16]; at 33.0 µM 93% | [16]; at 100.0 µM 99%

O=C(O)CNC(=S)Nc1ccccc1
inactive: [1]; at 1.2 µM -72% | [1]; at 3.7 µM -88% | [1]; at 11.0 µM -22% | [1]; at 33.0 µM 54% | [2]; at 1.2 µM -52% | [2]; at 3.7 µM -52% | [2]; at 11.0 µM -47% | [2]; at 33.0 µM 43% | [3]; at 1.2 µM -86% | [3]; at 3.7 µM -35% | [3]; at 11.0 µM -74% | [3]; at 33.0 µM -40% | [3]; at 100.0 µM 56% | [4]; at 1.2 µM -36% | [4]; at 3.7 µM -17% | [4]; at 11.0 µM 6% | [5]; at 1.2 µM -67% | [5]; at 3.7 µM -68% | [5]; [17] 51% | [5]; at 11.0 µM -48% | [5]; at 33.0 µM 53% | [5]; at 50.0 µM 4.35% and 69.5% | [6]; at 1.2 µM -68% | [6]; at 3.7 µM -21% | [6]; [17] 50% | [6]; at 11.0 µM -8% | [6]; at 33.0 µM 54% | [6]; at 50.0 µM 6.5% and 52.1% | [7]; at 1.2 µM -47% | [7]; at 3.7 µM -41% | [7]; at 11.0 µM -48% | [7]; at 33.0 µM 47% | [8]; [17] -9% | [8]; at 50.0 µM 5.2% and 64.6% | [9]; at 1.2 µM 2% | [9]; at 3.7 µM -9% | [9]; at 11.0 µM -3% | [9]; at 33.0 µM 52% | [10]; [17] 63% | [10]; at 50.0 µM 36.6% and 42% | [11]; at 1.2 µM -46% | [11]; at 3.7 µM -39% | [11]; [17] 6% | [11]; at 11.0 µM -15% | [11]; at 33.0 µM 49% | [11]; at 50.0 µM 8.5% and 53.4% | [12]; at 1.2 µM -74% | [12]; at 3.7 µM -64% | [12]; at 11.0 µM -49% | [12]; at 33.0 µM 31% | [13]; at 1.2 µM -63% | [13]; at 3.7 µM -56% | [13]; at 11.0 µM -30% | [13]; at 33.0 µM 53% | [14]; at 1.2 µM -55% | [14]; at 3.7 µM -51% | [14]; at 11.0 µM -39% | [14]; at 33.0 µM 56% | [15]; [17] 33% | [15]; at 50.0 µM 3.45% and 54.6%
active: [1]; at 100.0 µM 85% | [2]; at 100.0 µM 91% | [4]; at 33.0 µM 77% | [4]; at 100.0 µM 94% | [5]; [18] 82% | [5]; at 100.0 µM 93% | [6]; [18] 85% | [6]; at 100.0 µM 90% | [7]; at 100.0 µM 91% | [8]; [18] 91% | [9]; at 100.0 µM 86% | [10]; [18] 92% | [11]; [18] 85% | [11]; at 100.0 µM 89% | [12]; at 100.0 µM 88% | [13]; at 100.0 µM 93% | [14]; at 100.0 µM 91% | [15]; [18] 70%
